Bioassay records deposited in PubChem by National Center for Advancing Translational Sciences (NCATS).
Hits are enriched below; roughly 21% of the tested compounds scored in any of these assays.
DT40 TDP1 no CPT: qHTS for Inhibitors of human tyrosyl-DNA phosphodiesterase 1 (TDP1): qHTS in cells in absence of CPT; Potency, µM (top dose mostly 46.2 µM), for inactives: at the top dose activity change, negative = growth inhibition, most hits filed as inhibitors; 420,000 tested, 15% active; DT40 Tdp1-/- hTDP1 cells, no CPT, ATP luminescence, 48 h; AID 686978, 2013; note: potency is the fitted concentration of half-maximal effect; nearly all actives have a fitted effect of over 55% in size
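Chicken DT40 Tdp1-/- cells complemented with human TDP1, screened without camptothecin (DMSO vehicle only), 400 cells/well. Compounds pin-transferred, cells incubated at 37 °C for at least 48 hr. Growth read as ATP-dependent luminescence (CellTiter-Glo, 30 min at RT).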
IL-1B inflam inh: inhibitors of inflammasome signaling (IL-1 beta secretion) | activity change, % at 57.5 µM | AID 743279 | 360,000 tested, 4.7% active | THP-1 LPS/ATP IL-1B secretion, AlphaLISA, 16 h; stronger effect = lower value; in the data active = activity change below about -50%; inconclusive = mostly about -30% to -49%
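Secreted IL-1B measured by AlphaLISA bead assay after 16 h compound exposure of THP-1 cells; compounds (final up to 57.5 uM) added 1 h before LPS (250 ng/mL) and ATP (1.25 mM) stimulation; lower signal means less secretion.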
RORgamma inh: inhibitors of mouse ROR gamma transcriptional activity | Potency, µM (highest dose often 53.6 µM), for the others: top-dose activity change, negative = inhibition, actives largely listed as inhibitors | 310,000 tested, 5.4% active | P51450 | Drosophila S2 Gal4-RORgamma UAS-luciferase reporter, 20 h | AID 2551; note: potency is the fitted concentration of half-maximal effect; nearly all actives have a fitted effect of over 60% in size
Target sequence (P51450 whole entry, looked up, the tested form may be a part): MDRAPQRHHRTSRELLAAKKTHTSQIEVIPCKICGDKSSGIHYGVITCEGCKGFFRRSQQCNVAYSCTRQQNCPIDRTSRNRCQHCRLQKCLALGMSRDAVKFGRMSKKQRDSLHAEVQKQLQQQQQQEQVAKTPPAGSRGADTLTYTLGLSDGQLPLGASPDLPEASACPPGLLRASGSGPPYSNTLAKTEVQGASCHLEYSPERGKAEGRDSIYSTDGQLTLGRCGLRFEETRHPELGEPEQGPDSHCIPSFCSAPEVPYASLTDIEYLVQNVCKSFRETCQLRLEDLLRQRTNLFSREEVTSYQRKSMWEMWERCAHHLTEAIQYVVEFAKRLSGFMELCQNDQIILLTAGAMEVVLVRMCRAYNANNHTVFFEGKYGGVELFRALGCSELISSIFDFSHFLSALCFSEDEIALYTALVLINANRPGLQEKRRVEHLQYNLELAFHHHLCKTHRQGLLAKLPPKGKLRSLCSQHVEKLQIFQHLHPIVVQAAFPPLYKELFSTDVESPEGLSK
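Luciferase reporter read in Schneider cells carrying Gal4-RORγ (mouse) and UAS-Photinus luciferase; cells given compound 1 h before 700 uM copper sulfate induction, then incubated 20 h at ambient temperature.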
TDP1 cell CPT: growth inhibition of DT40 Tdp1-/-;hTDP1 cells with camptothecin (screen for TDP1 inhibitors). AID 686979. chicken DT40 Tdp1-/-;hTDP1 cells + 20 nM CPT, ATP luminescence, 48 h. Potency, µM (highest dose often 46.2 µM), without a hit: at the top dose activity change, negative = growth inhibition, most hits filed as inhibitors. 420,000 tested, 12% active; note: potency is the fitted concentration of half-maximal effect; nearly all actives have a fitted effect of over 55% in size
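Chicken DT40 Tdp1-/- cells stably complemented with human TDP1 were seeded at 400 cells/well in medium containing 20 nM camptothecin, exposed to pin-transferred compounds, and grown at 37 °C for at least 48 hr. Viability was read as ATP luminescence.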
ELG1 repair inh: blocks ELG1-dependent DNA repair in HEK293T cells; HEK293T ELG1-luciferase reporter, luminescence, 16 h; DNA damage induced by 5-fluorouridine; 330,000 tested, 2.3% active; Potency, µM (titrated, usually from 46.1 µM), without a hit: at the highest dose activity change, negative = inhibition, actives largely listed as inhibitors; note: potency is the fitted concentration of half-maximal effect; nearly all actives have a fitted effect of over 55% in size
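DMSO vehicle served as the neutral condition. Each well held 2,000 cells given 5-fluorouridine plus compound; after 16 hr at 37 °C/5% CO2, ONE-Glo was added and luciferase measured 30 min later.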
Gal4-VP16 FLuc: Gal4-VP16 reporter inhibition counter-screen. Drosophila S2 Gal4-VP16 UAS-luciferase, luminescence, 20 h. Potency, µM (highest dose often 53.6 µM), for inactives: at the top dose activity, negative = inhibition, most hits filed as inhibitors. 310,000 tested, 3.5% active;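 note: Gal4-VP16 expression switched on by copper sulfate through the metallothionein promoter; potency is the fitted concentration of half-maximal effect; nearly all actives have a fitted effect of over 50% in size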
The depositor's hits bear a star; i = inactive; ? = inconclusive; · = no result shown; [ ] = another dose, or the depositor's remark. Unless noted, calls come from the whole dose curve; as a rule, active = well fitted curve in the direction sought with a large enough effect; inconclusive = small, poorly fitted or top-dose-only effect, or another doubt; inactive = no such curve, though single readings can be large; an effect the other way counts as inactive or inconclusive. % is set by controls: 0 for no effect and ±100 for the full control effect.

SMILES | DT40 TDP1 no CPT | IL-1B inflam inh | RORgamma inh | TDP1 cell CPT | ELG1 repair inh | Gal4-VP16 FLuc
COc1ccc(OC)c(C2Nc3c(C)cc(C)cc3-c3cc(C)nn32)c1 (stereo unspecified) | 21µM* | · | · | 16µM* | · | ·
COc1ccc(CN2CCOc3ccc(CN4CCC(Oc5cccnc5)CC4)cc3C2)cc1C | ? | · | · | -10%[9.04 µM] | · | ·
O=[N+]([O-])c1ccc(N/N=C\c2cccnc2)nc1 | -15% | 23 | -2% | 0% | ? | 5%
COc1cc(CNc2ccc3[nH]c(=O)[nH]c3c2)ccc1OCc1ccccc1F | 16µM* | ? | ? | 21µM* | ? | -4%
CCOCCCNC(=O)c1ccc2c(=O)n(CCc3ccccc3)c(=O)[nH]c2c1 | -19% | · | · | -3% | · | ·
CC(C)C1OC(CCc2ccccc2)Cc2[nH][nH]c(=O)c21 (stereo unspecified) | 23µM* | -7 | · | -23% | · | ·
CCn1cc(S(=O)(=O)c2cc(C)cc(C)c2)c(=O)c2cc(F)c(N3CCC(C)CC3)cc21 | ? | · | · | -101% | · | ·
COc1ccc(S(=O)(=O)N(C)C[C@H]2OCc3cnnn3CCCC(=O)N([C@H](C)CO)C[C@@H]2C)cc1 | -24% | -6 | · | -7% | · | ·
O=C(c1cc(S(=O)(=O)N2CCOCC2)c(Cl)cc1Cl)N1CCN(S(=O)(=O)c2cccc(F)c2)CC1 | ? | -7 | · | -9% | -28% | ·
Cc1ccc(NC(=S)N(Cc2cccs2)Cc2cc3cc(C)ccc3[nH]c2=O)cc1 | ? | -8 | -26% | ? | 1% | ?
CC(C(=O)N1CCOCC1)(c1ccccc1)c1ccccc1 | -21% | 1 | 20% | -4% | 5% | -4%
COc1ccc(N2CCN(C(=O)c3ccc(Br)cc3)CC2)c([N+](=O)[O-])c1 | 18µM* | -18 | ? | ? | ? | ?
COc1cc(C(C)=O)ccc1OCC(=O)Nc1ccccc1N1CCCCC1 | 8.2µM* | ? | · | 9.2µM* | 5.2µM* | ·
COc1ccc(/C=N\NC(=O)c2ccccc2)cc1COc1ccccc1 | ? | i | ? | ? | ? | ?
Cn1c(SCC(=O)c2ccccc2)nnc1-c1ccc(O)cc1 | ? | 15 | 0% | 2% | ? | 11µM*
O=C(CNC(=O)c1ccc(S(=O)(=O)N2CCCC2)cc1)N/N=C/c1c(Cl)cccc1Cl | ? | -58* | 42% | ? | ? | -14%
Cc1ccc(C(=O)Cn2cnc3ccccc3c2=O)cc1C | ? | -3 | -40% | -24% | · | -2%
COc1cccc(C(C)(O)c2nc(-c3ccc(OC)c(OC)c3)cs2)c1 (stereo unspecified) | ? | -25 | · | ? | · | ·
O=C(C(=O)N1CCN(c2ccc([N+](=O)[O-])cc2)CC1)c1cn(CC(=O)N2CCOCC2)c2ccccc12 | ? | i | ? | ? | -11% | 4%
Clc1ccc(-c2nc(N3CCOCC3)nc3ccccc23)cc1 | ? | 21 | -15% | ? | 16% | -3%
CCC(=O)c1ccc(OCC(O)CNCc2ccc(F)cc2)cc1 (stereo unspecified) | -35% | -12 | ? | -10% | 14% | 0%
CO[C@H]1C[C@@H]2CC[C@@H](C)[C@@](O)(O2)C(=O)C(=O)N2CCCC[C@H]2C(=O)O[C@H]([C@H](C)C[C@@H]2CC[C@@H](OCCO)[C@H](OC)C2)CC(=O)[C@H](C)/C=C(\C)[C@@H](O)[C@@H](OC)C(=O)[C@H](C)C[C@H](C)/C=C/C=C/C=C/1C | 0.027µM* | · | ? | 0.042µM* | · | ?
CN(C)/C=N/c1nc(-c2ccc3ccccc3c2)cs1 | -1% | -61* | -15% | -25% | ? | -5%
CC(C)Cc1nc(N2CCN(C(=O)c3ccco3)CC2)c(C#N)c2c1CCCC2 | ? | -27 | -4% | 23µM* | 1% | -21%
Cc1ccc(Nc2c(-c3ccc(N4CCOCC4)cc3)nc3ncccn23)cc1 | ? | -24 | ? | ? | -25% | 10%
SMILES | DT40 TDP1 no CPT | IL-1B inflam inh | RORgamma inh | TDP1 cell CPT | ELG1 repair inh | Gal4-VP16 FLuc
O=C(NCC1Cc2cccc(-c3cncnc3)c2O1)C1CC1 (stereo unspecified) | -22% | · | · | 3%[9.04 µM] | · | ·
COc1ccc(C2(CNC(=O)c3cc(OC)c(OC)c(OC)c3)CCCC2)cc1OC | ? | -2 | · | ? | · | ·
CCc1ccc(NC(=O)c2cc3c([nH]c2=O)CC(C)(C)CC3=O)cc1 | 4% | · | · | 1% | · | ·
O=C1C=C(c2cccc3c2sc2ccccc23)C[C@@H](c2ccc(F)cc2)C1 | ? | -26 | · | ? | 13µM* | ·
COc1ccc(-c2noc(-c3ccc(NCCc4ccccc4)c([N+](=O)[O-])c3)n2)cc1OC | -20% | · | · | -18% | · | ·
O=C(CNC1=NCCC1)c1ccc2c(c1)OCCO2 | 18µM* | 9 | 3% | ? | 6% | 26%
CCOC(=O)CC(=O)CSc1nc2ccc(C)cc2cc1C#N | 0.73µM* | 6 | ? | 1.2µM* | ? | 11%
CN(C)CCN1C(=O)c2cccc3cc([N+](=O)[O-])cc(c23)C1=O | 0.26µM* | -102* | · | 0.21µM* | · | ·
Cc1cc(C)n2c(SC(C)C(=O)NC3(C#N)CCCCC3)nnc2n1 (stereo unspecified) | 14% | -4 | · | 1% | 9% | ·
CCCNC(=O)C1(C)CCCN(C(=O)c2ccc3snnc3c2)C1 (stereo unspecified) | -4% | 18 | · | 6% | · | ·
CCNC(=S)N1CCCC(c2nc3ccc(C)cc3[nH]2)C1 (stereo unspecified) | ? | -2 | 9% | -4% | 10% | 0%
Cc1nn(CC(=O)NC2CC2)c(=O)c2cc3cc(F)ccc3n12 | -12% | · | · | -1% | · | ·
COc1ccc2c(c1)CC(C(=O)Nc1ccc(Cl)cc1)/C(=N/O)O2 (stereo unspecified) | 3% | 8 | -1% | -18% | 2% | -17%
CCN(CCCNC(=O)CNC(=O)c1nn(-c2ccc(OC)c(OC)c2)c(=O)c2ccccc12)c1ccccc1 | 18µM* | ? | 10% | ? | 10µM* | -6%
O=C(CSc1ncccn1)N/N=C/c1cccs1 | -7% | 5 | 3% | -11% | 11% | 15%
COc1ccc(OC)c(/C=N/NC(=O)c2ccncc2)c1 | -2% | 15 | -2% | 25% | 6% | -12%
